Measured values taken from the supplement of paper PMC8728848.
Many of the other results were omitted from the sample, so the strongest signals are more common in it than they were.

Assays:
Test in all cases: glycan array binding signal (z-score within array); higher = stronger binding
Details in all cases: glycan notation: IUPAC condensed, linker removed
[1] = target: Fuc(a1-2)Gal(b1-3)GalNAc(b1-3)Gal
Procedure, shortened: (§1)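 The binding signal is a Z-score computed within each array and averaged over linkers. Arrays of the same protein sequence at different concentrations or buffers were also averaged together. Data originate from 3228 arrays in the Consortium for Functional Glycomics database, kept only where the protein sequence was available.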

[2] = target: Fuc(a1-2)Gal(b1-4)[Fuc(a1-3)]GlcNAc
Procedure, shortened: as §1

[3] = target: Fuc(a1-2)[Gal(a1-3)]Gal(b1-4)[Fuc(a1-3)]GlcNAc
Procedure, shortened: as §1

[4] = target: Gal(b1-3)[Fuc(a1-4)]GlcNAc(b1-3)Gal(b1-4)GlcNAc
Procedure, shortened: as §1

[5] = target: Gal(b1-3)[Fuc(a1-4)]GlcNAc(b1-3)Gal(b1-4)[Fuc(a1-3)]GlcNAc
Procedure, shortened: as §1

Gal3S(b1-4)Glc = target: Gal3S(b1-4)Glc
Procedure, shortened: as §1

Gal3S(b1-4)Glc6S = target: Gal3S(b1-4)Glc6S
Procedure, shortened: as §1

Gal3S(b1-4)GlcNAc = target: Gal3S(b1-4)GlcNAc
Procedure, shortened: as §1

Gal3S(b1-4)GlcNAc6S = target: Gal3S(b1-4)GlcNAc6S
Procedure, shortened: as §1

Gal3S6S(b1-4)GlcNAc = target: Gal3S6S(b1-4)GlcNAc
Procedure, shortened: as §1

Gal6S(b1-4)GlcNAc = target: Gal6S(b1-4)GlcNAc
Procedure, shortened: as §1

[6] = target: GlcNAc(a1-3)Gal(b1-4)GlcNAc
Procedure, shortened: as §1

[7] = target: GlcNAc(b1-3)[GlcNAc(b1-6)]GalNAc
Procedure, shortened: as §1

[8] = target: GlcNAc(b1-4)[GlcNAc(b1-6)]GalNAc
Procedure, shortened: as §1

[9] = target: Man(a1-2)Man(a1-3)[Man(a1-2)Man(a1-6)]Man(a1-6)[Man(a1-3)[Man(a1-6)]Man(a1-6)]Man(b1-4)GlcNAc(b1-4)GlcNAc
Procedure, shortened: as §1

Neu5Ac(a2-3)GalNAc = target: Neu5Ac(a2-3)GalNAc
Procedure, shortened: as §1

[10] = target: Neu5Ac(a2-3)GalNAc(b1-4)GlcNAc
Procedure, shortened: as §1

[11] = target: Neu5Ac(a2-3)[GalNAc(b1-4)]Gal(b1-4)Glc
Procedure, shortened: as §1

Neu5Ac(a2-6)Gal(b1-4)Glc = target: Neu5Ac(a2-6)Gal(b1-4)Glc
Procedure, shortened: as §1

[12] = target: Neu5Gc(a2-3)Gal(b1-4)[Fuc(a1-3)]GlcNAc
Procedure, shortened: as §1

[13] = target: Fuc(a1-2)Gal(b1-4)[Fuc(a1-3)]GalNAc(b1-3)Gal(b1-4)[Fuc(a1-3)]GlcNAc
Procedure, shortened: as §1

[14] = target: Fuc(a1-3)[GalNAc(b1-4)]Gal(b1-4)GlcNAc
Procedure, shortened: as §1

[15] = target: Gal(b1-3)[GlcNAc(b1-6)]GlcNAc
Procedure, shortened: as §1

[16] = target: Gal(b1-4)GlcNAc(b1-3)Gal(b1-4)[Fuc(a1-3)]GlcNAc(b1-3)Gal(b1-4)[Fuc(a1-3)]GlcNAc
Procedure, shortened: as §1

GalNAc(b1-4)GlcNAc = target: GalNAc(b1-4)GlcNAc
Procedure, shortened: as §1

[17] = target: GlcNAc(b1-3)Gal(b1-3)GalNAc
Procedure, shortened: as §1

[18] = target: GlcNAc(b1-4)GlcNAc(b1-4)GlcNAc(b1-4)GlcNAc(b1-4)GlcNAc
Procedure, shortened: as §1

[19] = target: GlcNAc(b1-4)GlcNAc(b1-4)GlcNAc(b1-4)GlcNAc(b1-4)GlcNAc(b1-4)GlcNAc
Procedure, shortened: as §1

[20] = target: Neu5Ac(a2-3)Gal(b1-3)[Neu5Ac(a2-3)Gal(b1-4)]GlcNAc
Procedure, shortened: as §1

Neu5Ac(a2-3)Gal(b1-4)Glc = target: Neu5Ac(a2-3)Gal(b1-4)Glc
Procedure, shortened: as §1

[21] = target: Neu5Ac(a2-3)Gal(b1-4)GlcNAc(b1-3)Gal(b1-4)GlcNAc
Procedure, shortened: as §1

[22] = target: Neu5Ac(a2-3)Gal(b1-4)GlcNAc(b1-3)Gal(b1-4)GlcNAc(b1-3)Gal(b1-4)GlcNAc
Procedure, shortened: as §1

[23] = target: Neu5Ac(a2-8)Neu5Ac(a2-8)Neu5Ac(a2-8)Neu5Ac(a2-3)[GalNAc(b1-4)]Gal(b1-4)Glc
Procedure, shortened: as §1

[24] = target: Neu5Gc(a2-3)Gal(b1-4)GlcNAc
Procedure, shortened: as §1

[25] = target: Fuc(a1-2)Gal(b1-3)[Fuc(a1-4)]GlcNAc
Procedure, shortened: as §1

Fuc(a1-2)Gal(b1-4)Glc = target: Fuc(a1-2)Gal(b1-4)Glc
Procedure, shortened: as §1

[26] = target: Fuc(a1-2)Gal(b1-4)GlcNAc(b1-3)Gal(b1-4)GlcNAc
Procedure, shortened: as §1

Fuc(a1-2)[Gal(a1-3)]Gal = target: Fuc(a1-2)[Gal(a1-3)]Gal
Procedure, shortened: as §1

[27] = target: Fuc(a1-2)[Gal(a1-3)]Gal(b1-4)Glc
Procedure, shortened: as §1

[28] = target: Fuc(a1-2)[GalNAc(a1-3)]Gal(b1-3)GlcNAc
Procedure, shortened: as §1

Fuc(a1-3)GlcNAc = target: Fuc(a1-3)GlcNAc
Procedure, shortened: as §1

[29] = target: Gal(a1-3)[Gal(a1-4)]Gal(b1-4)GlcNAc
Procedure, shortened: as §1

Gal(a1-4)Gal(b1-4)GalNAc = target: Gal(a1-4)Gal(b1-4)GalNAc
Procedure, shortened: as §1

[30] = target: Gal(b1-3)[GlcNAc(b1-6)]GalNAc
Procedure, shortened: as §1

Gal(b1-4)GlcNAc = target: Gal(b1-4)GlcNAc
Procedure, shortened: as §1

Gal3S6S(b1-4)GlcNAc6S = target: Gal3S6S(b1-4)GlcNAc6S
Procedure, shortened: as §1

Gal6S(b1-4)Glc6S = target: Gal6S(b1-4)Glc6S
Procedure, shortened: as §1

GalNAc(a1-3)Gal = target: GalNAc(a1-3)Gal
Procedure, shortened: as §1

Glc(a1-4)Glc = target: Glc(a1-4)Glc
Procedure, shortened: as §1

[31] = target: GlcNAc(b1-2)Gal(b1-3)GlcNAc
Procedure, shortened: as §1

[32] = target: Man(a1-2)Man(a1-2)Man(a1-3)Man
Procedure, shortened: as §1

[33] = target: Man(a1-2)Man(a1-2)Man(a1-3)[Man(a1-2)Man(a1-6)[Man(a1-3)]Man(a1-6)]Man(b1-4)GlcNAc(b1-4)GlcNAc
Procedure, shortened: as §1

Man(a1-3)[Man(a1-6)]Man = target: Man(a1-3)[Man(a1-6)]Man
Procedure, shortened: as §1

[34] = target: Neu5Ac(a2-3)Gal(b1-3)[Fuc(a1-4)]GlcNAc
Procedure, shortened: as §1

[35] = target: Neu5Ac(a2-3)Gal(b1-4)[Fuc(a1-3)]GlcNAc6S
Procedure, shortened: as §1

B1: MAL (Maackia amurensis) (protein)
chain: SDELSFTINNFMPNQGDLLFQGVATVSPTGVLQLTSEENGQPLEYSVGRVLYTAPVRIWDSTTGAVASFSTSFTFVVKAARGASDGLAFFLAPPDSQIPSGSVSKYLGLFNNSNSDSSNQIVAVEFDTYFGHSYDPWDPNYRHIGIDVNGIESIKTVQWDWINGGVAFATITYLAPNKTLIASLVYPSNQTSFIVAASVDLKEILPEWVRVGFSAATGAPKAVETHDVRSWSFTSTLEANSPADVDN
For B1, the “glycan array binding signal (z-score)” value [1] was -0.382, the “glycan array binding signal (z-score)” value [2] was 0.544 and the “glycan array binding signal (z-score)” value [3] was -0.348. The “glycan array binding signal (z-score)” value [4] was -0.428, the “glycan array binding signal (z-score)” value [5] was -0.272 and the “glycan array binding signal (z-score)” value (Gal3S(b1-4)Glc) was 4.98. The “glycan array binding signal (z-score)” value (Gal3S(b1-4)Glc6S) was 4.51, the “glycan array binding signal (z-score)” value (Gal3S(b1-4)GlcNAc) was 4.96 and the “glycan array binding signal (z-score)” value (Gal3S(b1-4)GlcNAc6S) was 5.35. For the same binder, the “glycan array binding signal (z-score)” value (Gal3S6S(b1-4)GlcNAc) was 0.345, the “glycan array binding signal (z-score)” value (Gal6S(b1-4)GlcNAc) was -0.066 and the “glycan array binding signal (z-score)” value [6] was -0.353. The “glycan array binding signal (z-score)” value [7] was -0.374, the “glycan array binding signal (z-score)” value [8] was -0.221 and the “glycan array binding signal (z-score)” value [9] was -0.305. The “glycan array binding signal (z-score)” value (Neu5Ac(a2-3)GalNAc) was -0.392, the “glycan array binding signal (z-score)” value [10] was -0.416 and the “glycan array binding signal (z-score)” value [11] was -0.394. For the same binder, the “glycan array binding signal (z-score)” value (Neu5Ac(a2-6)Gal(b1-4)Glc) was 0.057 and the “glycan array binding signal (z-score)” value [12] was -0.371.

B2: chitinase 3-like protein 2 (Homo sapiens) (protein)
chain: YKLVCYFTQWSQDRQEPGKFTPENIDPFLCSHLIYSFASIENNKVIIKDKSEVMLYQTINSLKTKNPKLKILLSIGGYLFGSKGFHPMVDSSTSRLEFINSIILFLRNHNFDGLDVSWIYPDQKENTHFTVLIHELAEAFQKDFTKSTKERLLLTAGVSAGRQMIDNSYQVEKLAKDLDFINLLSFDFHGSWEKPLITGHNSPLSKGWQDRGPSSYYNVEYAVGYWIHKGMPSEKVVMGIPTYGHSFTLASAETTVGAPASGPGAAGPITESSGFLAYYEICQFLKGAKITRLQDQQVPYAVKGNQWVGYDDVKSMETKVQFLKNLNLGGAMIWSIDMDDFTGKSCNQGPYPLVQAVKRSLGSL
B2 was tested, and the “glycan array binding signal (z-score)” value [1] was -0.164, the “glycan array binding signal (z-score)” value [13] was -0.22 and the “glycan array binding signal (z-score)” value [14] was -0.196. The “glycan array binding signal (z-score)” value [15] was -0.209, the “glycan array binding signal (z-score)” value [16] was -0.183 and the “glycan array binding signal (z-score)” value (GalNAc(b1-4)GlcNAc) was 2.63. The “glycan array binding signal (z-score)” value [6] was -0.271, the “glycan array binding signal (z-score)” value [17] was -0.22 and the “glycan array binding signal (z-score)” value [18] was 7.67. The “glycan array binding signal (z-score)” value [19] was 9.06, the “glycan array binding signal (z-score)” value [20] was -0.116 and the “glycan array binding signal (z-score)” value (Neu5Ac(a2-3)Gal(b1-4)Glc) was -0.233. The “glycan array binding signal (z-score)” value [21] was -0.269, the “glycan array binding signal (z-score)” value [22] was -0.127 and the “glycan array binding signal (z-score)” value [23] was 1.51. For the same binder, the “glycan array binding signal (z-score)” value [24] was 0.093.

B3: TLEC1 (Arabidopsis thaliana), Q9C5Q9 (protein)
chain: MSGASSVSSICSSNVSLIPTGPQVFINFRGKDLRKGFMSFLKPALKKEKINVFIDEQEERGKYLISLFDTIGESKIALVIFSEGYCESHWCMDELVKIKEYMDQNRLIIIPIFYRLDLDVVKDLTGKFGDNFWDLVDKYQPEPKKLHKWTEALFSVCELFSLILPKHSDISDRDFVKSIVKAVKKVQKNFFQRRNGEIEYQDFSVPACKLTITMHESPNEEAVQVTVLNEFYQMKNQSPVPSYEFKFWVDLTRPKGNVFMIDARDLSIAWSEDSNHWTWLPLPNQNSNESVMEIAFLKSASWLDVAGKFDTRYLTPRTRYEVVFVVKLEYTFEWETLVKLKLDLPNTWEKPQEQSVDMFDYISDQWLDIPVGEFTTSKKNVGEISFAMYEHECQLWKSGLFVKGVTIRPKY
With B3 the “glycan array binding signal (z-score)” value [1] was 0.538, the “glycan array binding signal (z-score)” value [25] was -0.075 and the “glycan array binding signal (z-score)” value (Fuc(a1-2)Gal(b1-4)Glc) was 1.08. For the same binder, the “glycan array binding signal (z-score)” value [26] was 0.966, the “glycan array binding signal (z-score)” value [13] was 1.49 and the “glycan array binding signal (z-score)” value (Fuc(a1-2)[Gal(a1-3)]Gal) was -0.268. For the same binder, the “glycan array binding signal (z-score)” value [27] was -0.089, the “glycan array binding signal (z-score)” value [28] was 0.897 and the “glycan array binding signal (z-score)” value (Fuc(a1-3)GlcNAc) was 1.82. The “glycan array binding signal (z-score)” value [29] was -0.228, the “glycan array binding signal (z-score)” value (Gal(a1-4)Gal(b1-4)GalNAc) was -0.13 and the “glycan array binding signal (z-score)” value [30] was -0.317. For the same binder, the “glycan array binding signal (z-score)” value (Gal(b1-4)GlcNAc) was -0.385, the “glycan array binding signal (z-score)” value (Gal3S(b1-4)Glc6S) was 1.16 and the “glycan array binding signal (z-score)” value (Gal3S6S(b1-4)GlcNAc6S) was 12.3. For the same binder, the “glycan array binding signal (z-score)” value (Gal6S(b1-4)Glc6S) was 1.65, the “glycan array binding signal (z-score)” value (GalNAc(a1-3)Gal) was -0.288 and the “glycan array binding signal (z-score)” value (Glc(a1-4)Glc) was -0.148. For the same binder, the “glycan array binding signal (z-score)” value [31] was -0.386, the “glycan array binding signal (z-score)” value [32] was -0.005 and the “glycan array binding signal (z-score)” value [33] was -0.509. For the same binder, the “glycan array binding signal (z-score)” value (Man(a1-3)[Man(a1-6)]Man) was -0.105, the “glycan array binding signal (z-score)” value [34] was -0.525 and the “glycan array binding signal (z-score)” value [35] was -0.464. The “glycan array binding signal (z-score)” value [11] was -0.46.
